According to ChEMBL document CHEMBL3988442, “University of Dundee, Small-Polar-MMV Screening Library” (2021):
In all, about 48,000 compounds went through this assay and about 13,000 (27%) showed an effect of 50% or more. The list shows a part of the results.

Test system: Wolbachia pipientis
Experiment: Anti-Wolbachia Cell-Based Screen
Format: functional
Set-up: scale not given: in the data most compounds retested in dose-response had high values
Conditions: 5 µM

| Compound | Percent Effect |
| --- | --- |
| COc1cc(C)c(CN2CCC3(CC2)C(C(=O)O)CC(=O)N3C)cc1C (centres undefined) | 7.232% |
| Cc1ccc(C(=O)N2CCOCC2)cc1NCc1ccsc1 | -10.53% |
| CC(c1ccccc1)n1c(SCC(=O)O)nnc1-c1ccccc1Cl (centres undefined) | 9.035% |
| Cc1occc1C(=O)N1C[C@@H]2[C@@H](C1)OCC(=O)N2Cc1cccnc1.O=C(O)C(F)(F)F | -5.789% |
| Cc1ncsc1CN1C[C@@H](OCC2CC2)[C@H]2OCCC[C@H]21 | -10.25% |
| Cc1nc(COCc2nc3c(o2)CN(C(=O)c2ccoc2)C3)cs1 | 0.193% |
| O=S(=O)(Nc1cnc(N2CCCC2)nc1)c1ccc(OC(F)(F)F)cc1 | 113.1% |
| O=C(NCCCOCC1CC1)Nc1cccnc1N1CCOCC1 | -4.484% |
| Cc1ccc(-c2nc(CNC3CCc4ncnn4C3)co2)cc1 (centres undefined) | 77.78% |
| O=C(NCC1CCCO1)Nc1nnc(C(F)(F)F)s1 (centres undefined) | 131.1% |
| Cc1cccc(-c2ccc(C(=O)NCC3CCOC3)c(=O)[nH]2)c1 (centres undefined) | 2.342% |
| Cc1cccc(C(=O)NCCNS(=O)(=O)c2cccs2)c1C | -10.16% |
| Cc1cccc(CNC(=O)CCc2c(C)nc3cc(O)nn3c2C)n1 | 101.6% |
| CN1CCCN(C(=O)c2nnn(-c3ccc(C(F)(F)F)cc3)n2)CC1 | 20.55% |
| Cc1nn(CC(=O)N2CCCCC2Cn2cccn2)c(C)c1Cl (centres undefined) | -2.313% |
| O=C(c1ccc(Br)o1)N1CCN(Cc2ccc(OC(F)(F)F)cc2)CC1 | -3.633% |
| Cc1nccc(NCc2cncc3c2CCN(CCN(C)C)C3)n1 | 100% |
| Cc1ccc(CSc2nc(N)cc(NCCC(N)=O)n2)cc1 | -9.969% |
| CC(C)CS(=O)(=O)CC(=O)NC1CCCCNC1=O (centres undefined) | 105% |
| Cc1ccc(CN2CCc3nnc(COCCN(C)C)n3CC2)o1.O=C(O)C(F)(F)F.O=C(O)C(F)(F)F | 95.05% |
| CNC(=O)c1cnc2n1CCN(Cc1cccnc1)C2.O=C(O)C(F)(F)F.O=C(O)C(F)(F)F.O=C(O)C(F)(F)F | 0.3449% |
| FC(F)(F)c1ccnc(N2CCCC(N3CCOCC3)C2)c1 (centres undefined) | 3.517% |

| Compound | Percent Effect |
| --- | --- |
| Cc1ccc(N2CCCN(C(=O)C(C(C)C)n3cncn3)CC2)nn1 (centres undefined) | 1.391% |
| COCCNC(=O)C[C@@H]1COC[C@H]2CN(C(=O)c3cnccn3)C[C@@H]12 | -3.747% |
| Cc1ccc2c(c1)C1(CCN(C(N)=O)CC1)CN2CC1CC1 | 104% |
| Cc1noc2ncc(C(=O)NCC3CCN(C(C)C)C3)cc12 (centres undefined) | -9.955% |
| Cc1nnc([C@@H]2CC[C@@H]3[C@@H](CCN3S(C)(=O)=O)O2)o1 | 4.456% |
| Cc1cnc(N2CCC3(CC2)CC3CNC(=O)N(C)C)nc1 (centres undefined) | -2.686% |
| Cc1noc(C)c1CN1CCCC2(CCN(C(=O)N3CCOCC3)C2)C1 (centres undefined) | 105.6% |
| CC(NCc1ccncc1)c1cc2c(cc1Br)OCCO2 (centres undefined) | -11.71% |
| COc1ccc(F)c(NCC(C)(C)S(C)(=O)=O)c1 | 34.79% |
| COCC1CN(CC2CCOCC2)Cc2cn(CC3CCCC3)nc21 (centres undefined) | -7.587% |
| Cc1ccc(C)c2c(O)cc(CN3CCNC(=O)C3C)nc12 (centres undefined) | -11.58% |
| Cn1ccnc1CN1CCc2onc(COCC3CC3)c2C1.O=C(O)C(F)(F)F | 94.95% |
| Cc1ncc(C(=O)Nc2cncnc2N(C)C)c(Cl)c1Cl | -6.041% |
| Cc1ccc(CN2CCOCC2)cc1NC(=O)c1ccsc1 | -4.906% |
| COCCN(C)C[C@@H]1CN(C(=O)c2cccc(C#N)c2)C[C@@H]1CO | 104.9% |
| Cc1cc(=O)c(C(=O)N2CCC(C(O)Cc3ccccc3)CC2)c(C)[nH]1 (centres undefined) | 97.46% |
| CC(C)(C)NC(=O)CNC(=O)c1cccnc1Oc1cccnc1 | -29.24% |
| CCc1csc(C2CCCN(C(=O)C3=NN(CC)C(=O)CC3)C2)n1 (centres undefined) | 7.447% |
| Cc1ccc([C@@H]2CN(S(=O)(=O)c3ccccc3)C[C@H]2N(C)C)cc1 | -8.566% |
| CCn1cc(Br)c(C(=O)NCc2cnn(C)c2)n1 | 103.9% |
| Cc1cc(C(=O)N2CCN(CC(O)Cn3cccn3)CC2)c(C)o1 (centres undefined) | 3.42% |
| O=C(NCc1cnc2n1CCN(CC1CC1)C2)C1CC1.O=C(O)C(F)(F)F | 80.69% |

| Compound | Percent Effect |
| --- | --- |
| CC(=O)N1CCN(c2cc(N(C)C)cnn2)CC1 | 5.157% |
| CC(=O)N1CCc2nc(-c3ccc(F)cc3)nc(NC(C)C)c2CC1 | 94.36% |
| Cc1ccc(CNCc2cccc3cccnc23)c(OC2CCOC2)c1 (centres undefined) | -38.45% |
| Cn1c(C2CCCN2C(=O)CN2CSCC2=O)nc2ccccc21 (centres undefined) | -5.788% |
| CCN1CCOCC12CCN(c1cnccn1)CC2.O=C(O)C(F)(F)F | 94.98% |
| O=C(O)c1cc(S(=O)(=O)Nc2cnn(C3CCOCC3)c2)ccc1F | 126.6% |
| CC(C)c1nc(C2CCCN(C(=O)Cc3cccnc3)C2)no1 (centres undefined) | -1.83% |
| Cc1nn(C)c(N(C)C)c1CNC1CCc2cc(F)ccc21.Cl (centres undefined) | 58.09% |
| O=C(c1cccnc1)N1CCc2c(nc(N3CCCC3)[nH]c2=O)C1 | 113.8% |
| Cc1nc(CNC(=O)C(C)Oc2ccccc2F)no1 (centres undefined) | 94.07% |
| CC(C)(C)NC(=O)CN1CCCN(Cc2cc(C#N)ccc2F)CC1 | -2.969% |
| CC(C)c1nc(CN2CCCC(O)C2)cs1 (centres undefined) | 12.3% |
| CNC(=O)N1CCC2(CC1)CN(C)Cc1cc(F)ccc12.Cl | 24.69% |
| CC(C(=O)O)N1CCc2onc(-c3ccc(F)c(F)c3)c2C1 (centres undefined) | -3.454% |
| Cc1nc2c(c(N3CCC4(CCCNC4=O)C3)n1)CCC2 (centres undefined) | 3.026% |
| Cc1cccc(CN2CCc3[nH]nc(C(=O)N4CCNC(=O)C4)c3C2)n1.O=C(O)C(F)(F)F | -67.35% |
| Cc1cc(-c2cncnc2)ccc1OCC(N)=O | -32.33% |
| CCn1ccnc1CNc1nccc(-c2cn(C)nc2C)n1 | -3.456% |
| CN(CC(=O)Nc1ccc(Br)cn1)C(=O)Cc1ccc(O)cc1 | -6.927% |
| COC(=O)[C@@H]1CN(C(=O)NC(C)C)CCN1S(=O)(=O)c1ccccc1 | -0.3484% |
